From PubChem BioAssay (Tox21)
Results filed as inconclusive are left out. Active and inactive are the calls of the source. Calls follow the shape of the dose curve; as a rule, active = well fitted curve in the direction sought with a large enough effect in the repeat runs; inconclusive = weak or mixed curves; inactive = no such curve, though single readings can be large; an effect the other way counts as inactive or inconclusive.

Key:
[1] = qHTS RealTime-Glo MT Cell Viability Assay in HEK293 cells - 32 hour (AID 1224868); also: top concentration of the series differs between compounds; nearly all actives have a fitted effect of over 50% in size
In short: (§1)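 Nonlytic real-time viability readout: viable cells convert prosubstrate to NanoLuc substrate, giving luminescence proportional to live cell number. HEK293, 600 cells/well, compound added after 5 h, continuous culture at 37 C.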

[2] = A CellTox Green Cytotoxicity Assay to monitor cytotoxicity in HEK293 cells - 0 hour (AID 1224869); also: nearly all actives have a fitted effect of over 50% in size
In short: (§2)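 HEK293 cells, 600/well, were preincubated 5 hours and then exposed to compounds at 37 C for up to 40 hours. A cell-impermeant cyanine dye staining dead-cell DNA was read by fluorescence at 0, 8, 16, 24, 32 and 40 h time points.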

[3] = qHTS RealTime-Glo MT Cell Viability Assay in HepG2 cells - 40 hour (AID 1224870); also: nearly all actives have a fitted effect of over 50% in size
In short: (§3)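 HepG2 cells mixed with RealTime-Glo MT reagents (NanoLuc plus cell-permeant prosubstrate) were seeded at 600 cells/well, incubated 5 h at 37 C/5% CO2, then pinned with compounds in DMSO; nonlytic luminescence tracked viability during 40 h treatment.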

[4] = A CellTox Green Cytotoxicity Assay to monitor cytotoxicity in HEK293 cells - 40 hour (AID 1224871); also: nearly all actives have a fitted effect of over 45% in size
In short: as §2

[5] = qHTS RealTime-Glo MT Cell Viability Assay in HEK293 cells - 16 hour (AID 1224872); also: top concentration of the series differs between compounds; nearly all actives have a fitted effect of over 50% in size
In short: as §1

[6] = qHTS RealTime-Glo MT Cell Viability Assay in HEK293 cells - 40 hour (AID 1224874); details: RealTime-Glo luminescence, hits give low values; also: nearly all actives have a fitted effect of over 50% in size
In short: (§4)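 600 cells/well were plated with the nonlytic NanoLuc/prosubstrate reagent, pre-incubated 5 h, then given 23 nL of compound in DMSO. Incubation at 37 C for 40 h, with luminescence from viable-cell-reduced substrate read repeatedly from 0 h.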

[7] = A CellTox Green Cytotoxicity Assay to monitor cytotoxicity in HEK293 cells - 24 hour (AID 1224875); also: series mostly up to about 77 µM; nearly all actives have a fitted effect of over 45% in size
In short: as §2

[8] = A CellTox Green Cytotoxicity Assay to monitor cytotoxicity in HepG2 cells - 16 hour (AID 1224876); also: nearly all actives have a fitted effect of over 45% in size
In short: (§5)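 HepG2 cells, 600/well, preincubated 5 h with CellTox Green dye, then exposed to Tox21 compounds in DMSO at 37 C for up to 40 h. Dead-cell DNA fluorescence read at the indicated time point.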

[9] = qHTS RealTime-Glo MT Cell Viability Assay in HepG2 cells - 32 hour (AID 1224877); also: nearly all actives have a fitted effect of over 55% in size
In short: (§6)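 Luminescence read-out: viable HepG2 cells reduce a prosubstrate to a NanoLuc substrate, giving a signal proportional to live cell number. Reads taken at 0, 8, 16, 24, 32 and 40 h of compound exposure at 37 C.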

[10] = A CellTox Green Cytotoxicity Assay to monitor cytotoxicity in HepG2 cells - 24 hour (AID 1224878); also: nearly all actives have a fitted effect of over 45% in size
In short: as §5

[11] = A CellTox Green Cytotoxicity Assay to monitor cytotoxicity in HepG2 cells - 40 hour (AID 1224879); also: nearly all actives have a fitted effect of over 40% in size
In short: as §5

[12] = qHTS RealTime-Glo MT Cell Viability Assay in HEK293 cells - 0 hour (AID 1224880)
In short: as §4

[13] = A CellTox Green Cytotoxicity Assay to monitor cytotoxicity in HEK293 cells - 32 hour (AID 1224881); also: nearly all actives have a fitted effect of over 40% in size
In short: as §2

[14] = A CellTox Green Cytotoxicity Assay to monitor cytotoxicity in HepG2 cells - 0 hour (AID 1224882); also: nearly all actives have a fitted effect of over 35% in size
In short: as §5

[15] = A CellTox Green Cytotoxicity Assay to monitor cytotoxicity in HepG2 cells - 32 hour (AID 1224883); also: nearly all actives have a fitted effect of over 50% in size
In short: as §5

[16] = A CellTox Green Cytotoxicity Assay to monitor cytotoxicity in HEK293 cells - 8 hour (AID 1224884); also: nearly all actives have a fitted effect of over 35% in size
In short: as §2

[17] = qHTS RealTime-Glo MT Cell Viability Assay in HepG2 cells - 16 hour (AID 1224885); also: nearly all actives have a fitted effect of over 50% in size
In short: as §6

[18] = qHTS RealTime-Glo MT Cell Viability Assay in HEK293 cells - 24 hour (AID 1224886)
In short: as §1

[19] = qHTS RealTime-Glo MT Cell Viability Assay in HEK293 cells - 8 hour (AID 1224887)
In short: as §4

[20] = qHTS RealTime-Glo MT Cell Viability Assay in HepG2 cells - 8 hour (AID 1224873); also: nearly all actives have a fitted effect of over 55% in size
In short: as §3
% is scaled to controls: 0 for no effect and ±100 for the full control effect.

COCCCOc1cc(C[C@@H](C[C@H](N)[C@@H](O)C[C@H](C(=O)NCC(C)(C)C(N)=O)C(C)C)C(C)C)ccc1OC
inactive: outcome [1] | outcome [2] | outcome [3] | Potency [4] | outcome [5] | max response [6] 2.37% | Potency [7] | Potency [8] | outcome [9] | Potency [10] | Potency [11] | Potency [12] | Potency [13] | Potency [14] | Potency [15] | Potency [16] | outcome [17] | outcome [18] | outcome [19]

CN(C)CCc1c[nH]c2ccc(C[C@H]3COC(=O)N3)cc12
inactive: outcome [1] | outcome [2] | outcome [3] | Potency [4] | outcome [5] | Potency [7] | Potency [8] | outcome [9] | Potency [10] | Potency [12] | Potency [13] | Potency [14] | Potency [15] | Potency [16] | outcome [17] | outcome [18] | outcome [19]

COc1cc(OC)cc(OC)c1
inactive: outcome [1] | outcome [2] | outcome [3] | Potency [4] | outcome [5] | max response [6] 6.85% | Potency [7] | outcome [9] | Potency [10] | Potency [12] | Potency [13] | Potency [14] | Potency [15] | Potency [16] | outcome [17] | outcome [18] | outcome [19]

CCCCNCC
inactive: outcome [1] | outcome [2] | outcome [3] | Potency [4] | outcome [5] | outcome [20] | Potency [7] | Potency [8] | outcome [9] | Potency [10] | Potency [11] | Potency [12] | Potency [13] | Potency [15] | Potency [16] | outcome [17] | outcome [18] | outcome [19]

O=C(O)COc1ccc2ccccc2c1
inactive: outcome [1] | outcome [2] | outcome [3] | Potency [4] | outcome [5] | max response [6] 1.62% | Potency [7] | outcome [9] | Potency [10] | Potency [11] | Potency [12] | Potency [16] | outcome [17] | outcome [18] | outcome [19]

O=C(O)CCCCCCCCCC(=O)O
inactive: outcome [1] | outcome [2] | outcome [3] | Potency [4] | outcome [5] | max response [6] 0.0039% | Potency [7] | Potency [8] | outcome [9] | Potency [10] | Potency [11] | Potency [12] | Potency [13] | Potency [15] | Potency [16] | outcome [17] | outcome [18] | outcome [19]

COc1cnc(NS(=O)(=O)c2ccc(N)cc2)nc1
inactive: outcome [1] | outcome [2] | outcome [3] | Potency [4] | outcome [5] | max response [6] 3.91% | Potency [7] | Potency [8] | outcome [9] | Potency [10] | Potency [11] | Potency [12] | Potency [13] | Potency [14] | Potency [15] | Potency [16] | outcome [17] | outcome [18] | outcome [19]

O=C(c1ccccc1)c1cccc(O)c1
inactive: outcome [1] | outcome [2] | outcome [3] | Potency [4] | outcome [5] | outcome [20] | Potency [7] | Potency [8] | outcome [9] | Potency [10] | Potency [11] | Potency [12] | Potency [14] | Potency [15] | Potency [16] | outcome [17] | outcome [18] | outcome [19]

CCCCN(CCCC)CCCCCCN(CCCC)CCCC
inactive: outcome [1] | outcome [2] | outcome [3] | Potency [4] | outcome [5] | max response [6] -10.4% | Potency [7] | Potency [8] | outcome [9] | Potency [10] | Potency [11] | Potency [12] | Potency [13] | Potency [14] | Potency [15] | Potency [16] | outcome [17] | outcome [18] | outcome [19]

O=P(O)(O)C(O)(Cc1cccnc1)P(=O)(O)O
inactive: outcome [1] | outcome [2] | outcome [3] | Potency [4] | outcome [5] | outcome [20] | Potency [7] | outcome [9] | Potency [10] | Potency [11] | Potency [12] | Potency [13] | Potency [14] | Potency [15] | Potency [16] | outcome [17] | outcome [19]

O=C(O)Cc1c(Cl)ccc(Cl)c1Cl
inactive: outcome [1] | outcome [2] | outcome [3] | Potency [4] | outcome [20] | max response [6] 2.56% | Potency [7] | Potency [8] | outcome [9] | Potency [10] | Potency [11] | Potency [12] | Potency [13] | Potency [14] | Potency [15] | Potency [16] | outcome [17] | outcome [18] | outcome [19]

CCOC(=O)COc1ccc2c(C)c(CCN(CC)CC)c(=O)oc2c1Cl
inactive: outcome [1] | outcome [2] | outcome [3] | Potency [4] | outcome [20] | max response [6] 1.31% | Potency [7] | Potency [8] | outcome [9] | Potency [10] | Potency [11] | Potency [12] | Potency [13] | Potency [15] | Potency [16] | outcome [17]

CC(C)(C)OC(=O)c1ccccc1C(=O)O
inactive: outcome [1] | outcome [2] | outcome [3] | Potency [4] | Potency [7] | Potency [8] | outcome [9] | Potency [10] | Potency [11] | Potency [12] | Potency [13] | Potency [14] | Potency [16] | outcome [17] | outcome [18] | outcome [19]

O=Cc1ccccc1S(=O)(=O)O
inactive: outcome [1] | outcome [2] | outcome [3] | Potency [4] | outcome [20] | max response [6] 7.86% | Potency [7] | Potency [8] | outcome [9] | Potency [10] | Potency [12] | Potency [13] | Potency [14] | Potency [15] | Potency [16] | outcome [17] | outcome [18] | outcome [19]

Nc1ccc(C(=O)NCC(=O)O)cc1
inactive: outcome [1] | outcome [2] | outcome [3] | Potency [4] | max response [6] -0.411% | Potency [7] | Potency [8] | outcome [9] | Potency [10] | Potency [11] | Potency [12] | Potency [13] | Potency [14] | Potency [15] | Potency [16] | outcome [17] | outcome [18] | outcome [19]

C=CCN(CC=C)CC=C
inactive: outcome [1] | outcome [2] | outcome [3] | Potency [4] | outcome [20] | max response [6] 12.2% | Potency [7] | Potency [8] | outcome [9] | Potency [10] | Potency [11] | Potency [12] | Potency [13] | Potency [14] | Potency [15] | Potency [16] | outcome [17] | outcome [19]
